This is an account of results in PubChem BioAssay (NCI).

Compounds without any hit were thinned out: in the full panel of roughly 83,000, 20% have a hit.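 Negative percent growth values reflect cell death: -40 means 40% of the cells present at the start died, and -100 means all died.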 Values without a mark were called inactive. Active and inactive are the calls of the source. The calls were made as follows: active = growth percent below 10; inactive = the rest.

Test systems include DU-145 prostate; K-562 leukemia; MALME-3M melanoma; MDA-MB-231 breast; RXF 393 renal; SF-268 CNS; SF-295 CNS; SF-539 CNS; UACC-257 melanoma; M14 melanoma; HCT-15 colon; HT29 colon; SNB-75 CNS; SNB-19 CNS; U251 CNS; PC-3 prostate; SK-MEL-5 melanoma; UACC-62 melanoma; LOX IMVI melanoma; SK-MEL-28 melanoma.
Common to all, as to assay: NCI-60 one-dose screen, 48 h (100 = growth as untreated, 0 = no growth, -100 = all killed)
What all share (details): 10 µM unless noted

Turning to `Cc1nc2cc(O)c(O)cc2cc1Oc1ccc(NC(=O)Nc2ccc(Cl)c(Cl)c2)cc1`, the growth was 60.3% in the test on DU-145 prostate; 53.9% with K-562 leukemia; 85.2% in the test with MALME-3M melanoma; 45% with MDA-MB-231 breast; 20.4% in the test with RXF 393 renal; 65.5% in the test on SF-268 CNS. The growth in the test on SF-295 CNS is 95.9%; with SF-539 CNS, 56.9%; in the test with UACC-257 melanoma, 88.5%; in the test on M14 melanoma, 80.7%; with HCT-15 colon it was 37.2%; in the test with HT29 colon it was 48%. In addition, the growth with SNB-75 CNS was 75.8%; with SNB-19 CNS it was 49%; in the test with U251 CNS it was 41.4%; with PC-3 prostate, 39.3%; in the test with SK-MEL-5 melanoma, -42.2% (active); in the test with UACC-62 melanoma, 84.5%. Also, the growth was 0.463% (active) with LOX IMVI melanoma and 79.1% with SK-MEL-28 melanoma.
`CCS/C(Nc1ccccc1)=C(\C#N)C(=O)Nc1ccc(OC)cc1`: the growth was 33.8% in the test on DU-145 prostate; 7.34% (active) in the test with K-562 leukemia; 55.6% in the test with MALME-3M melanoma; 44.5% in the test on MDA-MB-231 breast; 39.5% with RXF 393 renal; 39.1% with SF-268 CNS. Besides, the growth is 32.6% with SF-295 CNS; 29.1% with SF-539 CNS; 58.4% in the test with UACC-257 melanoma; 15.2% with M14 melanoma; 16.9% in the test with HCT-15 colon; 6.46% (active) with HT29 colon. Besides, the growth is 18.2% in the test on SNB-75 CNS; 23.1% in the test with SNB-19 CNS; 16.6% in the test with U251 CNS; 47.9% in the test with PC-3 prostate; 17.8% in the test with SK-MEL-5 melanoma; 27.2% with UACC-62 melanoma. The growth is 36.6% in the test with LOX IMVI melanoma and 58.9% in the test on SK-MEL-28 melanoma.
Consider `Oc1c(CN2CCCC2)cc(CSCc2ccccc2)c2cccnc12`, for which the growth in the test with DU-145 prostate was 22.6%; in the test with K-562 leukemia it was 11%; in the test on MALME-3M melanoma, -2.43% (active); in the test on MDA-MB-231 breast, 26.4%; in the test with RXF 393 renal, 31.3%; with SF-268 CNS, 11.9%. Moreover, the growth is 5.5% (active) in the test with SF-295 CNS; -26.2% (active) in the test with SF-539 CNS; -16.7% (active) with UACC-257 melanoma; -3.2% (active) in the test on M14 melanoma; -39.3% (active) with HCT-15 colon; 91% in the test with HT29 colon. Moreover, the growth was 24.6% in the test with SNB-75 CNS; 23.9% in the test on SNB-19 CNS; -1.52% (active) in the test with U251 CNS; 20.8% in the test on PC-3 prostate; -26.3% (active) with SK-MEL-5 melanoma; -19.5% (active) in the test with UACC-62 melanoma. In addition, the growth with LOX IMVI melanoma was 2.24% (active); in the test on SK-MEL-28 melanoma it was 23.8%.
On to `Cc1ccc(Cl)cc1NC(=O)c1sc2nc3c(cc2c1N)C(=O)CCC3`, for which the growth in the test with DU-145 prostate is 77.4%; in the test with K-562 leukemia it was 33.6%; with MALME-3M melanoma it was 81.1%; in the test with MDA-MB-231 breast, 80%; in the test with RXF 393 renal it was 42.1%; with SF-268 CNS it was 74.9%. Further, the growth in the test with SF-295 CNS was 4.01% (active); in the test with SF-539 CNS it was 47.7%; with UACC-257 melanoma it was 44.9%; in the test with M14 melanoma it was 62.9%; in the test with HCT-15 colon, 45.9%; in the test on HT29 colon, 28.8%. Moreover, the growth with SNB-75 CNS was 48%; in the test with SNB-19 CNS, 68.1%; in the test on U251 CNS, 59.1%; in the test with PC-3 prostate, 55.8%; with SK-MEL-5 melanoma, 27%; in the test on UACC-62 melanoma, 53.1%. For the same molecule, the growth with LOX IMVI melanoma was 68.1%; in the test on SK-MEL-28 melanoma it was 67%.
As for `N#C/C(=C\C=C\c1ccc(-c2cc(Cl)ccc2Cl)o1)c1nc2ccccc2s1`, the growth in the test on DU-145 prostate is 112%; with K-562 leukemia it was 100%; with MALME-3M melanoma, 95.4%; with MDA-MB-231 breast it was 72%; with RXF 393 renal, 99.3%; in the test with SF-268 CNS it was 98.6%. Besides, the growth in the test with SF-295 CNS is 96.5%; in the test on SF-539 CNS, 93.9%; with UACC-257 melanoma, 95%; with M14 melanoma, 103%; in the test with HCT-15 colon it was 102%; with HT29 colon, 108%. Also, the growth with SNB-75 CNS was 77.1%; with SNB-19 CNS it was 92.2%; with U251 CNS it was 107%; in the test with PC-3 prostate, 93.2%; in the test with SK-MEL-5 melanoma it was 97.5%; in the test with UACC-62 melanoma, 83.1%. Further, the growth in the test with LOX IMVI melanoma was 90.9%; with SK-MEL-28 melanoma, 118%.
In the case of `COc1ccc2c(c1)CCc1[nH]nc(-c3cc(OC)c(OC)c(OC)c3)c1-2`, the growth with DU-145 prostate was 7.06% (active); with K-562 leukemia it was 7.23% (active); in the test with MALME-3M melanoma it was 69.8%; in the test with MDA-MB-231 breast, 19.2%; with RXF 393 renal, 22.6%; in the test with SF-268 CNS, 17.8%. For the same molecule, the growth is 1.46% (active) with SF-295 CNS; 0.378% (active) in the test on SF-539 CNS; 38.2% in the test on UACC-257 melanoma; 4.46% (active) in the test with M14 melanoma; 10.3% with HCT-15 colon; 0.652% (active) in the test on HT29 colon. The growth was 36.7% with SNB-75 CNS; 28.7% in the test with SNB-19 CNS; 5.42% (active) in the test with U251 CNS; 12.6% in the test with PC-3 prostate; -54.2% (active) with SK-MEL-5 melanoma; 28.8% in the test on UACC-62 melanoma. For the same molecule, the growth was 5.34% (active) in the test with LOX IMVI melanoma and 58% in the test with SK-MEL-28 melanoma.
On to `CS(=O)(=O)c1nnc(-c2ccccc2)s1`, for which the growth is 88% in the test with DU-145 prostate; 78.4% with K-562 leukemia; 88.1% in the test on MALME-3M melanoma; 101% in the test on MDA-MB-231 breast; 110% with RXF 393 renal; 94.8% in the test on SF-268 CNS. The growth in the test on SF-295 CNS is 106%; with SF-539 CNS it was 106%; in the test with UACC-257 melanoma it was 91%; with M14 melanoma it was 74%; in the test with HCT-15 colon, 71.4%; in the test with HT29 colon, 82.2%. For the same molecule, the growth in the test on SNB-75 CNS was 103%; with SNB-19 CNS it was 107%; in the test on U251 CNS, 106%; in the test with PC-3 prostate, 96.4%; in the test with SK-MEL-5 melanoma, 99.4%; in the test with UACC-62 melanoma, 82.7%. The growth in the test on LOX IMVI melanoma was 71.2%; in the test with SK-MEL-28 melanoma it was 97.3%.
Take `C=C(C)[C@@H]1CC[C@]2(C(N)=O)CC[C@]3(C)[C@H](CC[C@@H]4[C@@]5(C)CC[C@H](OCCC#N)C(C)(C)[C@@H]5CC[C@]43C)[C@@H]12`: the growth was 94.7% in the test on DU-145 prostate; 74.3% with K-562 leukemia; 101% in the test on MALME-3M melanoma; 73.2% in the test on MDA-MB-231 breast; 86.8% with RXF 393 renal; 74.1% with SF-268 CNS. For the same molecule, the growth is 79.5% with SF-295 CNS; 91.6% in the test on SF-539 CNS; 101% in the test with UACC-257 melanoma; 90.2% in the test on M14 melanoma; 80.9% in the test on HCT-15 colon; 84.7% in the test on HT29 colon. Also, the growth was 85.9% with SNB-75 CNS; 81.2% with SNB-19 CNS; 87.7% in the test on U251 CNS; 68.8% with PC-3 prostate; 93.3% with SK-MEL-5 melanoma; 67.1% in the test with UACC-62 melanoma. The growth was 87.1% in the test on LOX IMVI melanoma and 92.8% with SK-MEL-28 melanoma.
